From the supplement of paper PMC7411054
Where a name gives a salt, the structure may show the parent alone.

System: A549-ACTB-RAB5A
Assay: lowest phenotypically active concentration; higher = less potent
Conditions: treatment time: 24 h
Procedure, shortened: (§1)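 The reporter lines, fifteen in total and built by gene editing in A549, HepG2 and WPMY1 cells, used BFP for segmentation alongside GFP and RFP/FusionRed markers. Each was treated at 0.3, 1, 3 or 9 µM for 24 h in four wells and then imaged live, with live-cell features normalised to solvent control wells. Deviation meant ≥3 of 4 wells beyond the 95th percentile of control Euclidean distances; reproducibility meant a median replicate Pearson correlation above the 95th percentile of non-replicates. Only conditions meeting both were scored as phenotypically active.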

| SMILES | lowest phenotypically active concentration |
| --- | --- |
| O=C(CCCCCCC(=O)Nc1ccc([C@H]2O[C@@H](CSc3nc(-c4ccccc4)c(-c4ccccc4)o3)C[C@@H](c3ccc(CO)cc3)O2)cc1)NO [Tubacin] | 9 µM |
| CC1CNCCN1S(=O)(=O)c1cccc2cnccc12 (stereo not given) [H-7 dihydrochloride] | 9 µM |
| COc1cc(OC)c2c(=O)[nH]c(-c3cc(C)c(OCCO)c(C)c3)nc2c1 [apabetalone] | 9 µM |
| CC1(CN2CCC(n3c(=O)[nH]c4ccccc43)CC2)OCc2ccccc2-n2cccc21 (stereo not given) | 9 µM |
| N#Cc1ccc2ncnc(NCCc3ccccc3)c2c1 [Senexin A] | 3 µM |
| Nc1ccc(N=Nc2ccccc2)c(N)n1 [phenazopyridine] | ≤ 0.3 µM |
| O=C(CCCCCCC(=O)NO)NO | 9 µM |
| CC(C)(C)c1ccc(C(O)CCCN2CCC(C(O)(c3ccccc3)c3ccccc3)CC2)cc1 (stereo not given) [terfenadine] | 9 µM |
| COc1ccccc1C(=O)Nc1cc2c(cc1N1CCCC1)n(C)c(=O)n2C | 9 µM |
| CCC(=O)N1CCOc2c(cc(-c3ccc(OC)c(OC)c3)cc2OC[C@H]2CCCN(C)C2)C1 | 9 µM |
| CCc1nc(-c2cccc(C)c2)c(-c2ccnc(NC(=O)c3ccccc3)c2)s1 | 9 µM |
| Cc1ccc(S(=O)(=O)n2c(N)nc3ccccc32)cc1 | 9 µM |
| Cc1ccc(NC(=O)c2cccc(C(C)(C)C#N)c2)cc1Nc1ccc2ncn(C)c(=O)c2c1 | 1 µM |
| Cn1cc(-c2cnc3ccc4ccc(CS(=O)(=O)NCc5ccccn5)cc4c(=O)c3c2)cn1 | 9 µM |
| O=C1c2c(O)cccc2Cc2cccc(O)c21 [anthralin] | 9 µM |
| COc1cc2c(cc1OC)-c1c/c(=N/c3c(C)cc(C)cc3C)n(C)c(=O)n1CC2 [Trequinsin hydrochloride] | 9 µM |
| O=C(Nc1ccncc1)c1cc([N+](=O)[O-])ccc1Cl | 3 µM |
| Nc1ncnc2c1c(-c1ccc(Oc3ccccc3)cc1)nn2C1CCCC1 | 9 µM |
| O=C(Nc1ccc(CN2CCOCC2)cc1)c1ccc(-c2cccc(Cl)c2)o1 | 9 µM |
| O=C(/C=C/c1ccc2ccccc2n1)c1ccncc1 | 9 µM |

| SMILES | lowest phenotypically active concentration |
| --- | --- |
| CNCC[C@H](Oc1cccc2ccccc12)c1cccs1 [duloxetine] | 9 µM |
| CNC(=O)c1cc(Oc2ccc(NC(=O)Nc3ccc(Cl)c(C(F)(F)F)c3)c(F)c2)ccn1 [regorafenib] | 9 µM |
| NC(=O)[C@@H](CCC(F)(F)F)N(Cc1ccc(-c2ncon2)cc1F)S(=O)(=O)c1ccc(Cl)cc1 [avagacestat] | 9 µM |
| CCC(C)(C)C(=O)O[C@H]1C[C@@H](C)C=C2C=C[C@H](C)[C@H](CC[C@@H]3C[C@@H](O)CC(=O)O3)[C@H]21 [Simvastatin] | 3 µM |
| Nc1cc(N)c(N)cc1N [FAK Inhibitor 14] | 3 µM |
| Cc1ccc(S(=O)(=O)c2ccc([N+](=O)[O-])o2)cc1 | 3 µM |
| Fc1ccccc1Nc1nc2nonc2nc1Nc1ccccc1F | 9 µM |
| Cc1ccc(O)c([C@H](CCN(C(C)C)C(C)C)c2ccccc2)c1 [Tolterodine L-tartrate] | 9 µM |
| O=c1cc(-c2ccccc2)oc2cc(O)cc(O)c12 [Chrysin] | 9 µM |
| COc1cc2nccc(Oc3ccc(NC(=O)C4(C(=O)Nc5ccc(F)cc5)CC4)cc3)c2cc1OC | 3 µM |
| CC(C)c1nc(CN(C)C(=O)N[C@H](C(=O)N[C@@H](Cc2ccccc2)C[C@H](O)[C@H](Cc2ccccc2)NC(=O)OCc2cncs2)C(C)C)cs1 [ritonavir] | 9 µM |
| CC[C@H](CO)Nc1nc(Nc2cccc(-c3ccccn3)c2)c2ncn(C(C)C)c2n1 [(R)-DRF053 dihydrochloride] | 9 µM |
| CN1c2ccc([N+](=O)[O-])cc2N=C(c2ccc(C(=O)O)cc2)c2cc3c(cc21)C(C)(C)CCC3(C)C | 9 µM |
| COc1ccc(CCc2nc3cc(-c4c(C)noc4C)ccc3n2C[C@H](C)N2CCOCC2)cc1Cl | 3 µM |
| CCOC(=O)c1c2c3c(cccc3[nH]c1=O)C(=O)c1ccccc1-2 | 1 µM |
| CCN1/C(=C/C(C)=O)Sc2ccc(O)cc21 | 9 µM |
| CC(C)(C)n1nc(-c2ccc(Cl)cc2)c2c(N)ncnc21 | 1 µM |
| O=S(=O)(c1cccc2cnccc12)N1CCNCC1 | 3 µM |
| CC(C)c1c(C(=O)Nc2ccccc2)c(-c2ccccc2)c(-c2ccc(F)cc2)n1CC[C@@H](O)C[C@@H](O)CC(=O)O [atorvastatin] | 3 µM |

System: A549-GM130-SQSTM1
Assay: as above
Conditions: treatment time: 24 h
Procedure, shortened: as §1

| SMILES | lowest phenotypically active concentration |
| --- | --- |
| O=C(CCCCCCC(=O)Nc1ccc([C@H]2O[C@@H](CSc3nc(-c4ccccc4)c(-c4ccccc4)o3)C[C@@H](c3ccc(CO)cc3)O2)cc1)NO [Tubacin] | 9 µM |
| CC1CNCCN1S(=O)(=O)c1cccc2cnccc12 (stereo not given) [H-7 dihydrochloride] | 9 µM |
| COc1cc(OC)c2c(=O)[nH]c(-c3cc(C)c(OCCO)c(C)c3)nc2c1 [apabetalone] | 9 µM |
| N#Cc1ccc2ncnc(NCCc3ccccc3)c2c1 [Senexin A] | 3 µM |
| Nc1ccc(N=Nc2ccccc2)c(N)n1 [phenazopyridine] | 1 µM |
| CC(C)(C)c1ccc(C(O)CCCN2CCC(C(O)(c3ccccc3)c3ccccc3)CC2)cc1 (stereo not given) [terfenadine] | 3 µM |
| COc1ccccc1C(=O)Nc1cc2c(cc1N1CCCC1)n(C)c(=O)n2C | 9 µM |
| CCc1nc(-c2cccc(C)c2)c(-c2ccnc(NC(=O)c3ccccc3)c2)s1 | 9 µM |
| O=C1c2c(O)cccc2Cc2cccc(O)c21 [anthralin] | 9 µM |
| COc1cc2c(cc1OC)-c1c/c(=N/c3c(C)cc(C)cc3C)n(C)c(=O)n1CC2 [Trequinsin hydrochloride] | 9 µM |
| Nc1ncnc2c1c(-c1ccc(Oc3ccccc3)cc1)nn2C1CCCC1 | 9 µM |
| Nc1cc(N)c(N)cc1N [FAK Inhibitor 14] | 9 µM |
| Cc1ccc(S(=O)(=O)c2ccc([N+](=O)[O-])o2)cc1 | 3 µM |
| Fc1ccccc1Nc1nc2nonc2nc1Nc1ccccc1F | 3 µM |
| Cc1ccc(O)c([C@H](CCN(C(C)C)C(C)C)c2ccccc2)c1 [Tolterodine L-tartrate] | 9 µM |
| O=c1cc(-c2ccccc2)oc2cc(O)cc(O)c12 [Chrysin] | 9 µM |
| COc1cc2nccc(Oc3ccc(NC(=O)C4(C(=O)Nc5ccc(F)cc5)CC4)cc3)c2cc1OC | 3 µM |
| CC(C)c1nc(CN(C)C(=O)N[C@H](C(=O)N[C@@H](Cc2ccccc2)C[C@H](O)[C@H](Cc2ccccc2)NC(=O)OCc2cncs2)C(C)C)cs1 [ritonavir] | 9 µM |
| CC[C@H](CO)Nc1nc(Nc2cccc(-c3ccccn3)c2)c2ncn(C(C)C)c2n1 [(R)-DRF053 dihydrochloride] | 9 µM |
| CN1c2ccc([N+](=O)[O-])cc2N=C(c2ccc(C(=O)O)cc2)c2cc3c(cc21)C(C)(C)CCC3(C)C | 9 µM |
| CCOC(=O)c1c2c3c(cccc3[nH]c1=O)C(=O)c1ccccc1-2 | 1 µM |
